According to PubChem BioAssay AID488851 (National Center for Advancing Translational Sciences (NCATS), 2010):
Records with an inconclusive call do not appear. The source made the active and inactive calls. The call rests on the fitted dose curve; in most records, active means well fitted activation curve with a large enough effect; inconclusive means small, poorly fitted or top-dose-only effect; inactive means flat fitted curve, though single readings scatter.

target: Lysosomal acid glucosylceramidase (Homo sapiens) (UniProt P04062); assay: qHTS Assay for Inhibitors and Activators of N370S glucocerebrosidase as a Potential Chaperone Treatment of Gaucher Disease: Purified Non-mutant Confirmation for Probe SAR; conditions: purified GC, 4MU-beta-glucoside fluorescence, 40 min; series mostly up to 57.5 µM; activity change, negative = inhibition: at the top concentration
Description: NIH Chemical Genomics Center [NCGC] NIH Molecular Libraries Probe Production Centers Network [MLPCN] MLPCN Grant: MH086442-01 Assay Submitter (PI): Wei Zheng Glucocerebrosidase (GC) catalyzes the hydrolysis of beta-glucocerebroside to glucose and ceramide in lysosomes. Mutations in the glucocerebrosidase gene result in Gaucher disease, an autosomal recessive lysosomal storage disorder. Many of the mutations encountered in patients with Gaucher disease are missense alterations that may cause misfolding, decreased stability and/or mistrafficking of this lysosomal protein. […] These inhibitors include iminosugar analogs and three non-iminosugar inhibitors identified from a previous HTS of 62,000 compounds with the wild type recombinant enzyme. However, the enhancement of enzyme activity by the chaperone action of an enzyme inhibitor must be balanced against the direct inhibition of the enzyme. An enzyme activator could also function as a chaperone by binding to the enzyme and helping to correct its misfolding and mistrafficking. While activators for GC have not yet been identified, they may have better therapeutic potential than inhibitors. Therefore the discovery and development of chemical activators may provide a new strategy for the chaperone therapy. We have optimized a new assay using N370S mutant GC derived from the spleen of a Gaucher patient. […] In addition, the MLPCN compound library has expanded, which increases the chance of finding new and better probes. This assay characterizes compound activity using purified wildtype enzyme instead of mutant enzyme from tissue homogenate. Compound activity differences may be due to the absence of endogenous cofactors found in tissue homogenate as well as inherent differences in enzyme stability and catalytic activity between the N370S and wildtype forms of the protein.
NCGC Assay Protocol Summary: This is a fluorogenic enzyme assay with 4-methylumbelliferyl-beta-D-glucopyranoside as the substrate and purified wildtype glucocerebrosidase as the enzyme preparation. Upon the hydrolysis of this fluorogenic substrate, the resulting product, […] which can be detected by a standard fluorescence plate reader. Data were normalized to the controls for basal activity (without enzyme) and 100% activity (with enzyme). The AC50 values were determined from concentration-response data modeled with the standard Hill equation. Assay buffer: 50 mM citric acid (titrated with potassium phosphate to pH 5.0), 100 mM potassium chloride, 10 mM sodium chloride, 1 mM magnesium chloride, 0.01% Tween-20. 1536-well assay protocol: (1) Add 2 ul/well of glucocerebrosidase enzyme solution (5 nM final) (2) Add 23 nL compounds in DMSO solution. The final titration was 0.5 nM to 58 uM. (3) Add 2 ul of substrate (1 mM final) (4) Incubate at 37C for 40 min. (5) Add 2 ul stop solution (1M NaOH and 1M Glycine mixture, pH 10) (6) Detect the assay plate in a ViewLux plate reader (PerkinElmer) with Ex=365 nm and Em=440nm. Keywords: Glucocerebrosidase, beta-glucosidase, Gaucher Disease, pharmacological chaperone, chaperone therapy, high throughput screening, glucocerebrosidase inhibitor, MLSMR, MLSCN, NIH Roadmap, qHTS and NCGC

Chain of Lysosomal acid glucosylceramidase (Homo sapiens) (P04062 whole entry, looked up): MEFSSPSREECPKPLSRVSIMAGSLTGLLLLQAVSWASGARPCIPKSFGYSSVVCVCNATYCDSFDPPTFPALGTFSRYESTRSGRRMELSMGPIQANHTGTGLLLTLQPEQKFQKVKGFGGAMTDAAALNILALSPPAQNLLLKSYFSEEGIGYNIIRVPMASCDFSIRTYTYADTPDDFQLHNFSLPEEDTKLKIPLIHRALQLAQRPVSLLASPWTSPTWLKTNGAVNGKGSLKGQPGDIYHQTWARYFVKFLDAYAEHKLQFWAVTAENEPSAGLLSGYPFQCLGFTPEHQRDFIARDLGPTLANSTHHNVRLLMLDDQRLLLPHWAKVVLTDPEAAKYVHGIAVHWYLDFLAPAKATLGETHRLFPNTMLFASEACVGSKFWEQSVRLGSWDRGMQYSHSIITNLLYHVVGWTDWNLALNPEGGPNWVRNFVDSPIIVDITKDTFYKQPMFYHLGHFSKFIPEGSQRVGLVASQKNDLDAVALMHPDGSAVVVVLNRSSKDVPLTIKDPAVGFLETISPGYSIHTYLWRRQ

SMILES | Potency | activity change, negative = inhibition
Cc1cc(C)n2ncc(C(=O)Nc3ccc(C(F)(F)F)cc3)c2n1 | 6.51 µM (active) | –
COc1ccc(NC(=O)c2cnn3c(C)cc(C)nc23)cc1 | 16.3 µM (active) | –
COc1ccc(NC(=O)c2cnn3c(C)cc(C)nc23)cc1F | 13 µM (active) | –
Cc1cc(C)n2ncc(C(=O)Nc3ccc4c(c3)CCC4)c2n1 | 10.3 µM (active) | –
O=C(Nc1ccccc1Sc1ccccc1)c1cnn2c1NC(=C1CC1)C=C2C(F)F | 32.6 µM (active) | –
Cc1cc(C)n2ncc(C(=O)Nc3cccc(C#N)c3)c2n1 | – | 5.68% [at 19 µM] (inactive)
COc1ccc(NC(=O)c2cnn3c(C)cc(C)nc23)cc1OC | – | 21.2% (inactive)
Cc1cc(C)n2ncc(C(=O)NC3CCC(C(C)(C)C)CC3)c2n1 (stereo unspecified) | 13 µM (active) | –
COc1ccc(NC(=O)c2cnn3c(C)cc(C)nc23)cc1Cl | 20.6 µM (active) | –
Cc1cc(C)n2ncc(C(=O)NCc3ccccc3)c2n1 | 32.6 µM (active) | –
Cc1cc(C)n2ncc(C(=O)Nc3ccccc3C)c2n1 | 13 µM (active) | –
Cc1cc(C)n2ncc(C(=O)Nc3ccc(Br)cc3)c2n1 | 16.3 µM (active) | –
Cc1cccc(NC(=O)c2cnn3c(C)cc(C)nc23)c1 | 16.3 µM (active) | –
Cc1cc(C)n2ncc(C(=O)Nc3ccccc3)c2n1 | 7.3 µM (active) | –
Cc1cc(C)n2ncc(C(=O)Nc3ccncc3)c2n1 | – | 1.71% (inactive)
CNC(=O)c1cnn2c(C)cc(C)nc12 | – | -2.54% (inactive)

SMILES | Potency | activity change, negative = inhibition
Cc1cc(C)n2ncc(C(=O)NC(C)C)c2n1 | 41.1 µM (active) | –
Cc1cc(C)n2ncc(C(=O)Nc3ccc(S(C)(=O)=O)cc3)c2n1 | – | 8.37% (inactive)
Cc1cc(C)n2ncc(C(=O)NC3CCCCC3)c2n1 | 11.6 µM (active) | –
Cc1cc(C)n2ncc(C(=O)Nc3ccc4c(c3)OCCO4)c2n1 | 16.3 µM (active) | –
CC(=O)c1cccc(NC(=O)c2cnn3c(C)cc(C)nc23)c1 | 32.6 µM (active) | –
CC(=O)c1ccc(NC(=O)c2cnn3c(C)cc(C)nc23)cc1 | – | 20.5% (inactive)
Cc1cc(C)n2ncc(C(=O)NCc3ccco3)c2n1 | 23.1 µM (active) | –
CCc1ccc(NC(=O)c2cnn3c(C)cc(C)nc23)cc1 | 11.6 µM (active) | –
C#Cc1ccc(NC(=O)c2cnn3c(C)cc(C)nc23)cc1 | 5.17 µM (active) | –
Cc1cc(C)n2ncc(C(=O)Nc3ccc4c(c3)OCO4)c2n1 | 10.3 µM (active) | –
Cc1cc(C)n2ncc(C(=O)N3CCCC3)c2n1 | – | 2.31% (inactive)
Cc1cc(C)n2ncc(C(=O)Nc3ccc(C)c(C)c3)c2n1 | 5.8 µM (active) | –
Cc1ccc(NC(=O)c2cnn3c(C)cc(C)nc23)cc1 | 9.19 µM (active) | –
CC(=O)Nc1ccccc1NC(=O)c1cnn2c(C)cc(C)nc12 | – | 13.3% (inactive)
Cc1ccc(NC(=O)c2cnn3c(C)cc(C)nc23)c(C)c1 | 20.6 µM (active) | –
